The supplement of paper PMC6555819

Tests used:
Test in all cases: PBM binding z-score (relative to random genomic background probes); higher = stronger binding; sequences stand for … in GC…GCGATTGACAGCGTAGAATGAAGG
[1] = system: PPARg:RXRa DBDmut IVT, anti-RXR (DBD mutation: RXRa K156A/R161A, NR concentration 270 nM, RXRa partner concentration 90 nM)
In short: (§1)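 Ligand-free nuclear receptor dimers were applied to custom Agilent 4×180K protein-binding microarrays whose double-stranded probes carried direct-repeat seeds, single-nucleotide variants, half-site ablations and random human genomic background sequences in 34-nt variable regions. Incubation lasted 1 h. Binding z-scores were computed against the random background probes from regression-normalized fluorescence.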

[2] = system: PPARg:RXRa IVT, anti-PPARg (NR concentration 270 nM, RXRa partner concentration 90 nM)
In short: as §1

[3] = system: PPARg DBDmut:RXRa IVT, anti-PPARg (DBD mutation: PPARg1 K132A/R137A, NR concentration 270 nM, RXRa partner concentration 90 nM)
In short: as §1

[4] = system: PPARg DBDmut IVT, anti-PPARg (DBD mutation: PPARg1 K132A/R137A, NR concentration 270 nM)
In short: as §1

[5] = system: PPARg homodimer (NR concentration 180 nM)
In short: as §1

[6] = system: PXR:RXRa (NR concentration 270 nM, RXRa partner concentration 90 nM)
In short: as §1

[7] = system: PXR homodimer (NR concentration 270 nM)
In short: as §1

[8] = system: RARa:RXR (NR concentration 270 nM, RXRa partner concentration 90 nM)
In short: as §1

[9] = system: RARa homodimer (NR concentration 270 nM)
In short: as §1

[10] = system: RARb:RXRa (NR concentration 270 nM, RXRa partner concentration 90 nM)
In short: as §1

Row | Sequence | PBM binding z-score [1] | PBM binding z-score [2] | PBM binding z-score [3] | PBM binding z-score [4] | PBM binding z-score [5] | PBM binding z-score [6] | PBM binding z-score [7] | PBM binding z-score [8] | PBM binding z-score [9] | PBM binding z-score [10]
1 | ATCGAAAGTTCGACGAGGTGAGTATACACCGTTT | -0.191 | 0.687 | 0.332 | 1.16 | 0.996 | 1.42 | 2.24 | 1.03 | -0.0858 | 2.32
2 | CCGAGTAGGTTATCGGGCATTCAGGCAACGGTGA | 2.93 | 2.72 | -1.04 | -1.21 | 0.257 | -0.121 | -0.43 | 0.241 | 0.0766 | 0.742
3 | CCTAGCAGGCCGATCTGGGTCACTCAAGGCTTGA | 2.8 | 4.02 | -0.802 | -1.18 | 0.337 | 0.634 | -0.34 | 1.27 | -0.893 | 1.06
4 | CGAACTAGGTCATTGACCGGACAGTGAATAGTAA | 8.08 | 8.12 | 0.655 | 0.319 | 0.696 | 1.2 | -0.102 | 1.93 | 0.169 | 3.61
5 | GATTGTAGATCAAGGTTAAGAAAGACTAAGCTAA | 1.55 | 1.67 | -0.436 | -0.166 | -0.088 | 0.443 | -0.271 | 0.732 | -0.134 | 0.406
6 | TCTGGTAGATCAATAGAGGTTAAGAAAGTGCGCT | 1.4 | 0.577 | 0.241 | 0.106 | 0.418 | 3 | 0.367 | 1.75 | 0.0136 | 0.93
7 | CCAACTGGGGCAAAGGTTACCATACTCAGTACGA | 6.6 | 6.7 | 0.471 | -0.285 | 1.54 | 2.39 | 0.017 | 4.34 | 0.873 | 2.65
8 | CCGAGTAGGTTATGGGGAATTCAGGCAACGGTGA | 3.51 | 2.6 | -0.221 | 0.307 | 1.64 | 0.204 | 0.469 | 0.654 | 0.587 | 0.784
9 | CCGAATGGGGCAAGGTTACCATAACGCACAGCCA | 0.946 | 1.17 | -0.387 | -0.659 | 0.548 | 0.288 | -0.323 | 0.909 | -0.0739 | 1.75
10 | GCTTGTAGATCACGGTTAAGAAAGACTAAGCTAA | 2.32 | 1.04 | -0.32 | -0.283 | 0.0431 | -0.49 | -0.193 | -0.247 | 0.0308 | -0.178
11 | TCGAGTAGGTTACCAACGGGGCATTCAGCTTTCT | 3.15 | 2.64 | -0.246 | 0.0471 | -0.456 | -0.0163 | -0.774 | 0.402 | -1.51 | 0.936
12 | TCATATAGGTATAAGGTGAAAGTCGGTGTGGTAA | 2.8 | 2.27 | 1.02 | 0.854 | 1.32 | 0.935 | 0.866 | 1.62 | 1.54 | 1.23
13 | TCAGACAGGTGAAGGTAACTCAGGTACGCAGTCG | 2.78 | 1.13 | 0.341 | -0.339 | 0.564 | 0.641 | 0.447 | 0.878 | 0.775 | 1.18
14 | AGAATGAGCTTAAGATCAGGGAAACAGAATACAT | -0.826 | -0.493 | 0.133 | 0.568 | -0.142 | -0.393 | -0.0876 | 0.0208 | -0.0937 | -0.502
15 | ATAGACAGGTGATGAAGGTAACTCAGGCTATCAT | -0.221 | 0.67 | 1.3 | 0.102 | 0.341 | -0.261 | 0.251 | -0.0358 | 0.641 | 0.316
16 | GCAGACAGGTGAAACGGAGGTAACTCAGGGTGGC | 1.09 | 0.463 | -0.413 | -1.08 | -0.308 | 0.0496 | -0.337 | 0.668 | -0.627 | 0.729
17 | AGAACGAGGGCAATGAGTTGCTAGCACGGGTGGC | 3.04 | 2.38 | 0.736 | -0.0393 | -0.0603 | 0.451 | 0.523 | 0.256 | -0.567 | 1.98
18 | TCTAGATGGTCAAAGGTCACACACTCGAAATGCG | 3.19 | 5.41 | 1.82 | 1.44 | 5.45 | 6.1 | 1.7 | 7.48 | 3.63 | 4.89
19 | CGAACTGGGTCAAGGACAGTGAATCTCCGCACGC | 7.45 | 7.82 | 5.86 | 3.4 | 1.92 | 1.28 | -0.104 | 1.94 | 0.123 | 3.39
20 | CCTCGGAGGACAACAGGGGGTCAGAGCTGCCAGA | -0.238 | 1.33 | 0.527 | 1.03 | 1.56 | 3.18 | 0.0814 | 3.3 | 0.607 | 2.71
21 | ACTATTAGTTGACGTAGGGCAACCGATACGACGC | 0.188 | 0.602 | 1.2 | 0.785 | 0.291 | -0.373 | 0.109 | -0.162 | 0.628 | 0.773
22 | CAGCCTAGGTCAGGGCCAGGATAGGAGGAACGTT | 1.16 | 1.82 | -0.747 | -1.27 | 0.00488 | 0.262 | -0.967 | 0.879 | -0.655 | 3.49
23 | ATTATTAGTTGACTTAGGGCAACCGATACGACGC | 0.113 | 0.899 | 2.01 | 2.21 | 2.16 | 1.14 | 1.53 | 0.95 | 2.43 | 1.12
